# Measurements from PMC11006913.
# Residue numbers refer to the chain shown, from its start.
# Tests used:
# Experiment in all cases: PBM; 200 nM protein, PBS
# Settings in all cases: dsDNA, one strand shown
# CRX [1] = target: CRX (Homo sapiens, UniProt O43186 26-111)
# CRX [2] = target: CRX (Homo sapiens, UniProt O43186 26-111, E42D)
# CRX [3] = target: CRX (Homo sapiens, UniProt O43186 26-111, R41L)
# NKX2-4 [4] = target: T1, NKX2-4 (Homo sapiens, UniProt Q9H2Z4 175-261, P217L)
# T1 sequence: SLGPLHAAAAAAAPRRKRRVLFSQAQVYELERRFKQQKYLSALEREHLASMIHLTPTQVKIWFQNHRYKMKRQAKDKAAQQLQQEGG
# NKX2-4 [5] = target: T2, NKX2-4 (Homo sapiens, UniProt Q9H2Z4 175-261, T231S)
# T2 sequence: T1 sequence with L43P, T57S
# NKX2-4 [6] = target: T3, NKX2-4 (Homo sapiens, UniProt Q9H2Z4 175-261)
# T3 sequence: T1 sequence with L43P
# NKX2-6 = target: T4, NKX2-6 (Homo sapiens, UniProt A6NCS4 118-204, R150C)
# T4 sequence: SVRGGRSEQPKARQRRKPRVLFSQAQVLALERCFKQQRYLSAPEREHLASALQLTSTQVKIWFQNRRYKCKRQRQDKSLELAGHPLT
# NKX2-4 [7] = target: T5, NKX2-4 (Homo sapiens, UniProt Q9H2Z4 175-261, R246Q)
# T5 sequence: T1 sequence with L43P, R72Q
# PAX4 [8] = target: T6, PAX4 (Homo sapiens, UniProt O43316 9-242, R200K)
# T6 sequence: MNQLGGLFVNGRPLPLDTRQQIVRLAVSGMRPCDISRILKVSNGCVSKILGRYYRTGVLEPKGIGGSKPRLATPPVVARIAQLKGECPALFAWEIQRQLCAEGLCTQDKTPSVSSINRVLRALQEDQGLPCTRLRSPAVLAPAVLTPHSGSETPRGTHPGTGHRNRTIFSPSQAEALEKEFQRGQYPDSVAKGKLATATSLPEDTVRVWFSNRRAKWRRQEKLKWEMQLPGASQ
# PAX4 [9] = target: T7, PAX4 (Homo sapiens, UniProt O43316 9-242)
# T7 sequence: T6 sequence with K192R
# HOXB6 [10] = target: HOXB6 (Homo sapiens, UniProt P17509 132-218, K202E)
# Chain of HOXB6 (Homo sapiens, UniProt P17509 132-218, K202E) (P17509 132-218 K202E): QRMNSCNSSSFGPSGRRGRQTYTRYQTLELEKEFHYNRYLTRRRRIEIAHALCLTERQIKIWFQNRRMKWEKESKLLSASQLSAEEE
# HOXA2 [11] = target: HOXA2 (Homo sapiens, UniProt O43364 129-215, R185T)
# Chain of HOXA2 (Homo sapiens, UniProt O43364 129-215, R185T) (O43364 129-215 R185T): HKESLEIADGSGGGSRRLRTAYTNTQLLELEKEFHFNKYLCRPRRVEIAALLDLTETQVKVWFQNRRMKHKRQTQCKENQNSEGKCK
# ALX3 [12] = target: ALX3 (Homo sapiens, UniProt O95076 139-225, N203Q)
# Chain of ALX3 (Homo sapiens, UniProt O95076 139-225, N203Q) (O95076 139-225 N203Q): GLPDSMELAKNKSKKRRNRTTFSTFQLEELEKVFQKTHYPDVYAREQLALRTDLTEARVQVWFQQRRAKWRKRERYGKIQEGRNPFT
# PAX4 [13] = target: T8, PAX4 (Homo sapiens, UniProt O43316 9-242, R200Q)
# T8 sequence: T6 sequence with K192Q
# HOXA2 [14] = target: HOXA2 (Homo sapiens, UniProt O43364 129-215, R185K)
# Chain of HOXA2 (Homo sapiens, UniProt O43364 129-215, R185K) (O43364 129-215 R185K): as the sequence (O43364 129-215 R185T) above, with T57K counted along it
# PAX4 [15] = target: T9, PAX4 (Homo sapiens, UniProt O43316 9-242, F177V)
# T9 sequence: T6 sequence with F169V, K192R
# ALX3 [16] = target: ALX3 (Homo sapiens, UniProt O95076 139-225)
# Chain of ALX3 (Homo sapiens, UniProt O95076 139-225) (O95076 139-225): as the sequence (O95076 139-225 N203Q) above, with Q65N counted along it
# PAX4 [17] = target: T10, PAX4 (Homo sapiens, UniProt O43316 9-242, F177Y)
# T10 sequence: T6 sequence with F169Y, K192R
# PROP1 [18] = target: PROP1 (Homo sapiens, UniProt O75360 56-141)
# Chain of PROP1 (Homo sapiens, UniProt O75360 56-141) (O75360 56-141): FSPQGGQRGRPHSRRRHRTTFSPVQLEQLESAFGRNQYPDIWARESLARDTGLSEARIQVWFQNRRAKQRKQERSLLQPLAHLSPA
# PROP1 [19] = target: PROP1 (Homo sapiens, UniProt O75360 56-141, R99H)
# Chain of PROP1 (Homo sapiens, UniProt O75360 56-141, R99H) (O75360 56-141 R99H): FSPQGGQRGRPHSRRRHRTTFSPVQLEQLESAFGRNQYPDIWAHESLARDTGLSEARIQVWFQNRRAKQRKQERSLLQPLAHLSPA
# ALX3 [20] = target: ALX3 (Homo sapiens, UniProt O95076 139-225, L168Q)
# Chain of ALX3 (Homo sapiens, UniProt O95076 139-225, L168Q) (O95076 139-225 L168Q): as the sequence (O95076 139-225 N203Q) above, with L30Q, Q65N counted along it
# ALX3 [21] = target: ALX3 (Homo sapiens, UniProt O95076 139-225, L168V)
# Chain of ALX3 (Homo sapiens, UniProt O95076 139-225, L168V) (O95076 139-225 L168V): as the sequence (O95076 139-225 N203Q) above, with L30V, Q65N counted along it
# PROP1 [22] = target: PROP1 (Homo sapiens, UniProt O75360 56-141, F88S)
# Chain of PROP1 (Homo sapiens, UniProt O75360 56-141, F88S) (O75360 56-141 F88S): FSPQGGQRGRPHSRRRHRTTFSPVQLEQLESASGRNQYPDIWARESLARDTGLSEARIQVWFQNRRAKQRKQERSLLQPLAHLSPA
# PAX4 [23] = target: T11, PAX4 (Homo sapiens, UniProt O43316 9-242, R227W)
# T11 sequence: T6 sequence with K192R, R219W
# HOXA2 [24] = target: HOXA2 (Homo sapiens, UniProt O43364 129-215, Y150S)
# Chain of HOXA2 (Homo sapiens, UniProt O43364 129-215, Y150S) (O43364 129-215 Y150S): as the sequence (O43364 129-215 R185T) above, with Y22S, T57R counted along it
# ALX3 [25] = target: ALX3 (Homo sapiens, UniProt O95076 139-225, N203S)
# Chain of ALX3 (Homo sapiens, UniProt O95076 139-225, N203S) (O95076 139-225 N203S): as the sequence (O95076 139-225 N203Q) above, with Q65S counted along it
# HOXA2 [26] = target: HOXA2 (Homo sapiens, UniProt O43364 129-215)
# Chain of HOXA2 (Homo sapiens, UniProt O43364 129-215) (O43364 129-215): as the sequence (O43364 129-215 R185T) above, with T57R counted along it
# HOXB6 [27] = target: HOXB6 (Homo sapiens, UniProt P17509 132-218)
# Chain of HOXB6 (Homo sapiens, UniProt P17509 132-218) (P17509 132-218): as the sequence (P17509 132-218 K202E) above, with E71K counted along it
# Chain of CRX (Homo sapiens, UniProt O43186 26-111, R41L) (O43186 26-111 R41L): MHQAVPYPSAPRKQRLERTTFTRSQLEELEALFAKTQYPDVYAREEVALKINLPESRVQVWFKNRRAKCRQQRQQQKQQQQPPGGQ
# Chain of CRX (Homo sapiens, UniProt O43186 26-111) (O43186 26-111): as the sequence (O43186 26-111 R41L) above, with L16R counted along it
# Chain of CRX (Homo sapiens, UniProt O43186 26-111, E42D) (O43186 26-111 E42D): as the sequence (O43186 26-111 R41L) above, with L16R, E17D counted along it
sequence,measurement,setting,value
CCAGTGCA,binding signal,CRX [1],"8.15 upbm affinity estimate (log intensity, higher = more binding, comparable within an allelic series)"
same,binding signal,CRX [2],"8.21 upbm affinity estimate (log intensity, higher = more binding, comparable within an allelic series)"
same,binding signal,CRX [3],"8.38 upbm affinity estimate (log intensity, higher = more binding, comparable within an allelic series)"
CCCACTCA,binding signal,NKX2-4 [4],"12.4 upbm affinity estimate (log intensity, higher = more binding, comparable within an allelic series)"
same,binding signal,NKX2-4 [5],"12.7 upbm affinity estimate (log intensity, higher = more binding, comparable within an allelic series)"
same,binding signal,NKX2-4 [6],"12.2 upbm affinity estimate (log intensity, higher = more binding, comparable within an allelic series)"
same,binding signal,NKX2-6,"11.3 upbm affinity estimate (log intensity, higher = more binding, comparable within an allelic series)"
same,binding signal,NKX2-4 [7],"12.6 upbm affinity estimate (log intensity, higher = more binding, comparable within an allelic series)"
ACGGCGAC,binding signal,NKX2-4 [4],"9.81 upbm affinity estimate (log intensity, higher = more binding, comparable within an allelic series)"
same,binding signal,NKX2-4 [5],"9.82 upbm affinity estimate (log intensity, higher = more binding, comparable within an allelic series)"
same,binding signal,NKX2-4 [6],"9.78 upbm affinity estimate (log intensity, higher = more binding, comparable within an allelic series)"
same,binding signal,NKX2-4 [7],"9.81 upbm affinity estimate (log intensity, higher = more binding, comparable within an allelic series)"
CCCGGGCC,binding signal,NKX2-4 [4],"9.16 upbm affinity estimate (log intensity, higher = more binding, comparable within an allelic series)"
same,binding signal,NKX2-4 [5],"8.94 upbm affinity estimate (log intensity, higher = more binding, comparable within an allelic series)"
same,binding signal,PAX4 [8],"9.02 upbm affinity estimate (log intensity, higher = more binding, comparable within an allelic series)"
same,binding signal,PAX4 [9],"9.01 upbm affinity estimate (log intensity, higher = more binding, comparable within an allelic series)"
same,binding signal,NKX2-4 [6],"9.18 upbm affinity estimate (log intensity, higher = more binding, comparable within an allelic series)"
same,binding signal,HOXB6 [10],"8.77 upbm affinity estimate (log intensity, higher = more binding, comparable within an allelic series)"
same,binding signal,HOXA2 [11],"7.21 upbm affinity estimate (log intensity, higher = more binding, comparable within an allelic series)"
same,binding signal,ALX3 [12],"7.64 upbm affinity estimate (log intensity, higher = more binding, comparable within an allelic series)"
same,binding signal,PAX4 [13],"9.07 upbm affinity estimate (log intensity, higher = more binding, comparable within an allelic series)"
same,binding signal,HOXA2 [14],"10.1 upbm affinity estimate (log intensity, higher = more binding, comparable within an allelic series)"
same,binding signal,PAX4 [15],"8.94 upbm affinity estimate (log intensity, higher = more binding, comparable within an allelic series)"
same,binding signal,ALX3 [16],"7.66 upbm affinity estimate (log intensity, higher = more binding, comparable within an allelic series)"
same,binding signal,NKX2-4 [7],"9.15 upbm affinity estimate (log intensity, higher = more binding, comparable within an allelic series)"
same,binding signal,PAX4 [17],"8.97 upbm affinity estimate (log intensity, higher = more binding, comparable within an allelic series)"
same,binding signal,PROP1 [18],"6.58 upbm affinity estimate (log intensity, higher = more binding, comparable within an allelic series)"
same,binding signal,PROP1 [19],"6.56 upbm affinity estimate (log intensity, higher = more binding, comparable within an allelic series)"
same,binding signal,ALX3 [20],"7.63 upbm affinity estimate (log intensity, higher = more binding, comparable within an allelic series)"
same,binding signal,ALX3 [21],"7.64 upbm affinity estimate (log intensity, higher = more binding, comparable within an allelic series)"
same,binding signal,PROP1 [22],"6.14 upbm affinity estimate (log intensity, higher = more binding, comparable within an allelic series)"
same,binding signal,PAX4 [23],"9.08 upbm affinity estimate (log intensity, higher = more binding, comparable within an allelic series)"
same,binding signal,HOXA2 [24],"10.2 upbm affinity estimate (log intensity, higher = more binding, comparable within an allelic series)"
same,binding signal,ALX3 [25],"7.61 upbm affinity estimate (log intensity, higher = more binding, comparable within an allelic series)"
same,binding signal,HOXA2 [26],"7.08 upbm affinity estimate (log intensity, higher = more binding, comparable within an allelic series)"
same,binding signal,HOXB6 [27],"8.77 upbm affinity estimate (log intensity, higher = more binding, comparable within an allelic series)"
